From PubChem BioAssay AID686979 (National Center for Advancing Translational Sciences (NCATS), 2013)
Screen size: about 420,000 compounds; about 50,000 (12%) were called active. Another 26% or so got no clear call; they are omitted. This excerpt belongs to a sample that is enriched for actives. Unmarked numbers belong to inactive results. Calls follow the shape of the dose curve; as a rule, active = well fitted inhibition curve with a large enough effect; inconclusive = small, poorly fitted or top-dose-only effect; inactive = flat fitted curve, though single readings scatter.

Test: qHTS for Inhibitors of human tyrosyl-DNA phosphodiesterase 1 (TDP1): qHTS in cells in presence of CPT; also: nearly all actives have a fitted effect of over 55% in size
Settings: chicken DT40 Tdp1-/-;hTDP1 cells + 20 nM CPT, ATP luminescence, 48 h; series mostly up to 46.2 µM; activity change, negative = growth inhibition: at the top concentration
Method in brief: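 Chicken DT40 Tdp1-/- cells stably complemented with human TDP1 were seeded at 400 cells/well in medium containing 20 nM camptothecin, exposed to pin-transferred compounds, and grown at 37 °C for at least 48 hr. Viability was read as ATP luminescence.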
% is scaled to controls: 0 for no effect and ±100 for the full control effect; potency is read from the fitted curve at half-maximal effect.

Compared with `Cc1c(C(=O)NC(C)C2CC3CCC2C3)cccc1[N+](=O)[O-]` (stereo unspecified), `Cc1ccc(NC(=O)c2sccc2C)cc1[N+](=O)[O-]` is higher in “activity change, negative = growth inhibition” value: -8.19% for the first, 5.4% for the second.

Going from `CCn1c(CSc2nc(C)cc(C)n2)nnc1SCC(N)=O` to `Cc1cc(C)c2c(NC(=O)C3CC3)nn(C)c2n1`, the “activity change, negative = growth inhibition” value falls from 16% to -6.29%.

Going from `O=C(Nc1ccccc1Br)c1cc(CN2CCCC2)on1` to `O=C(c1ccccc1)c1ccc(OCC(O)CN2CCCC2)cc1` (stereo unspecified), the “activity change, negative = growth inhibition” value rises from -28% to -0.0362%.

Compared with `Cc1cn(COC/C=C/c2ccccc2)c(=O)[nH]c1=O`, `Cc1ccc2c(O)c(Cc3ccccc3)c(=O)[nH]c2n1` is higher in “activity change, negative = growth inhibition” value: -9.62% for the first, -7.61% for the second.

Compared with `O=C(NCc1ccccn1)c1c(O)c2c([nH]c1=O)CCCC2`, `O=C(NCCc1ccccn1)c1nc(Cn2cc([N+](=O)[O-])cn2)no1` is higher in “activity change, negative = growth inhibition” value: -28.7% for the first, 5.17% for the second.

First: O=C1NC(=O)C(c2ccc(Cl)cc2)N1 (stereo unspecified)
Second: O=C(NCC1CCCO1)c1ccc2ccccc2n1 (stereo unspecified)
The “activity change, negative = growth inhibition” value of the first is lower: -9.04% for the first, -6.77% for the second.

Going from `CCCCN(C(=O)C1=NN(c2cc(C)ccc2C)C(=O)CC1)c1c(N)n(CCC)c(=O)[nH]c1=O` to `CCOC(=O)C(Cc1ccccc1)NC(=O)CCc1c(C)nc2c(c(C)nn2-c2ccc(C)c(C)c2)c1C` (stereo unspecified), the “activity change, negative = growth inhibition” value falls from -5.86% to -29.9%.

First: O=C(NCC1CCCO1)c1cc(-c2ccccc2)nc2ccccc12 (stereo unspecified)
Second: COc1ccccc1OCc1ccc(C(=O)NC(C)c2ccccc2)o1 (stereo unspecified)
The “activity change, negative = growth inhibition” value of the first is lower: -17% for the first, 1.09% for the second.

Compared with `CCOC(=O)c1c(-c2ccccc2)oc2cc(Br)c(O)cc12`, `COc1cc2c(C(=O)O)c(C)n(C)c2c2ccccc12` is higher in “activity change, negative = growth inhibition” value: -23% for the first, -17.2% for the second.

First: O=C(c1ccncc1)N1CCN(c2ccc3ccccc3n2)CC1
Second: CC(=O)N1c2ccccc2CC1C(=O)N1CCN(c2ccc(F)cc2)CC1 (stereo unspecified)
The “activity change, negative = growth inhibition” value of the first is lower: -24.9% for the first, -18.4% for the second.

Going from `Cn1cc(CN2CCC(C(O)CCc3ccccc3)CC2)c(-c2ccccc2F)n1` (stereo unspecified) to `O=C(COC(=O)Cc1ccccc1F)NCCc1ccccc1`, the “activity change, negative = growth inhibition” value falls from 10.5% to 4.14%.

Compared with `CCC(=O)c1ccc(OC(=O)/C=C/c2cc(OC)c(OC)c(OC)c2)cc1`, `COC(=O)c1ccc(COc2ccc(/C=N/NC(=O)C(=O)Nc3ccc(OC)cc3)cc2OC)o1` is lower in “activity change, negative = growth inhibition” value: 2.38% for the first, -8.05% for the second.

First: NS(=O)(=O)c1ccc(NC2=CC(c3ccc(F)cc3)N(c3ccc(S(N)(=O)=O)cc3)C2=O)cc1 (stereo unspecified)
Second: O=C(Nc1ccc(F)cc1)N1CCN(c2ccc(F)cc2)CC1
The “activity change, negative = growth inhibition” value of the first is lower: -11.3% for the first, 19.6% for the second.

Going from `Cc1[nH]nc(SCC(=O)NCC(C)C)c1[N+](=O)[O-]` to `CCCC(=O)OCC(=O)Nc1cc(Cl)ccc1[N+](=O)[O-]`, the “activity change, negative = growth inhibition” value rises from 2.73% to 6.39%.

First: CC1CCCC(N2CCN(C(=O)c3ccc(F)cc3)CC2)C1 (stereo unspecified)
Second: O=C(c1ccc(NS(=O)(=O)c2ccc3[nH]c(=O)[nH]c3c2)cc1)N1CCCCC1
The “activity change, negative = growth inhibition” value of the first is lower: 3% for the first, 5.76% for the second.

Going from `CCOc1ccc(C2C(C#N)=C(N)N(N(C)C)C3=C2C(=O)CCC3)cc1` (stereo unspecified) to `CCOc1ccc(N2C(=O)Nc3ccccc3C2(O)C(=O)NCc2ccco2)cc1` (stereo unspecified), the “activity change, negative = growth inhibition” value falls from -4.52% to -10.1%.

First: O=C(NC1CCCC1)C1CCN(C(=O)Nc2cccc(Cl)c2)CC1
Second: COC(=O)C1CCN(C(=O)NC2CC(=O)N(c3ccc4c(c3)OCCO4)C2)CC1 (stereo unspecified)
The “activity change, negative = growth inhibition” value of the first is lower: 0.714% for the first, 1.67% for the second.

First: COc1ccc(CNC(=O)COC(=O)c2sccc2C)cc1OC
Second: COc1ccc(NC(=O)CCS(=O)(=O)c2cc3c(cc2Cl)NC(=O)CO3)cc1OC
The “activity change, negative = growth inhibition” value of the first is lower: -16.2% for the first, -12.9% for the second.

First: OC(COc1ccccc1)Cn1cc(Br)cn1 (stereo unspecified)
Second: CCCc1ccc(OCC(O)CN2CCN(CCO)CC2)cc1 (stereo unspecified)
The “activity change, negative = growth inhibition” value of the first is lower: 5.11% for the first, 6.86% for the second.

First: Cc1ccc(OCCNC(=O)CCNS(=O)(=O)c2ccc(Br)cc2)cc1
Second: Cc1ccc(OCC(=O)NCCCNC(=O)c2ccco2)cc1C
The “activity change, negative = growth inhibition” value of the first is lower: -29.3% for the first, 11% for the second.

Going from `COc1ccc(C)cc1S(=O)(=O)Nc1cccc(Cl)c1Cl` to `COc1ccc(C)cc1Nc1nc(-c2c(C)[nH]c3ccccc23)cs1`, the “activity change, negative = growth inhibition” value falls from -10.9% to -20.2%.

Going from `N#CC1(NC(=O)COC(=O)CSc2ccc(F)cc2)CCCCC1` to `CC(=O)N1CCN(CC(=O)Nc2ccc(C)c(F)c2)CC1`, the “activity change, negative = growth inhibition” value rises from -20.6% to -19.2%.

Compared with `Cc1ccc(NC(=O)NC(=O)c2ccccc2)cc1F`, `COc1ccccc1C(=O)Nc1cccc(C(=O)N2CCOCC2)c1` is higher in “activity change, negative = growth inhibition” value: -13.6% for the first, 9.81% for the second.

Compared with `COC(=O)c1sc(SC)c(S(=O)(=O)C(C)C)c1N/N=C(\C#N)S(=O)(=O)c1ccccn1`, `CC(C)N(C)C(=O)CCc1nnc(CCc2c[nH]c3ccccc23)o1` is lower in “activity change, negative = growth inhibition” value: 1.69% for the first, -6.4% for the second.

Compared with `CC(=O)c1ccc(-c2nnc(CCC(=O)N(C)Cc3cnc4ccccn34)o2)s1`, `NC(=O)COC(=O)c1ccc2c(c1)C(=O)N(Cc1ccco1)C2=O` is lower in “activity change, negative = growth inhibition” value: 0.834% for the first, -16.2% for the second.

Going from `CNc1cncc(-c2cccc(C(=O)N3CCOCC3)c2)n1` to `O=C(CSc1nccc(=O)[nH]1)Nc1ccc(N2CCOCC2)c(Cl)c1`, the “activity change, negative = growth inhibition” value rises from -12.1% to -2.28%.

With `CNC[C@H]1Oc2c(NC(=O)C3CCCCC3)cccc2C(=O)N([C@H](C)CO)C[C@@H]1C` the “activity change, negative = growth inhibition” value was 11.7%.

In the case of `Cc1[nH]c(=O)c(C(=O)/C=C/c2ccccc2)c2c1CCCC2`, the Potency is reported as 5.8 µM (active).
With `O=C(NCC1CCCO1)c1cc2c([nH]c3ccccc32)c(-c2ccc(F)cc2)n1` (stereo unspecified) the Potency was 2.06 µM (active).
With `N=c1n(CCc2ccccc2)c2ccccc2n1Cc1ccccc1F` the Potency was 7.31 µM (active).
For `CC1(C)C=Cc2c(ccc3c2OC[C@@H](c2ccc(O)cc2O)C3)O1`, the Potency was 25.9 µM (active).
For `CCCc1ccc(OCc2ccc(C(=O)N/N=C/c3cccc([N+](=O)[O-])c3)o2)c(OC)c1`, the Potency was 8.2 µM (active).
For `OC(CN=c1sc2ccccc2n1CC(O)COc1ccccc1)COc1ccccc1` (stereo unspecified), the Potency was 25.9 µM (active).
With `COc1ccc(C)cc1Nc1n[n+](-c2ccccc2)c(-c2cccc(Cl)c2Cl)s1` the Potency was 13 µM (active).
For `Cc1ccc(NC2=C(c3ccc(C(F)(F)F)cc3)C(=O)c3ccccc32)cc1F`, the Potency was 8.2 µM (active).
For `CCc1ccc(CN(C)C(=O)CCc2nnc(-c3ccc(-c4ccccc4)cc3)o2)nc1`, the Potency was 18.4 µM (active).
For `CC(=O)c1cccc(-c2cnc3c(NC=O)cc(-c4ccccc4Oc4ccccc4)cn23)c1`, the Potency was 14.6 µM (active).
For `CN(C)C(=O)c1cccc(-c2cnc3c(NC=O)cc(-c4ccc(C(=O)N5CCOCC5)cc4)cn23)c1`, the Potency was 29.1 µM (active).
For `CC(=O)c1cccc(-c2cnc3c(NC=O)cc(-c4ccc(N(C)C)cc4)cn23)c1`, the Potency was 7.31 µM (active).
For `CC(=O)Nc1cc(-c2ccc(N3CCN(C)CC3)cc2)cn2c(-c3ccc(F)cc3)cnc12`, the Potency was 5.17 µM (active).
